Assay outcomes: PubChem BioAssay, several laboratories
Mtb hypoxia inh = inhibitors of hypoxia-regulated fluorescent reporter in Mycobacterium tuberculosis | fluorescence inhibition, % (no concentration beside the values) | M. tuberculosis hypoxia-regulated fluorescent reporter, fluorescence | hit rate 0.1% among 300,000 | AID 1159583; in the data active = fluorescence inhibition mostly above about 23%, no sharp cut-off; inactive = mostly below about 17%
Sa ugtP lethal = growth inhibition of S. aureus ugtP deletion strain; growth inhibition, % (concentration not given with the values); AID 1259309; hit rate 0.54% among 330,000; S. aureus RN4220 ugtP deletion, OD600 growth, 16 h; in the data active = growth inhibition above about 68%;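 note: plate controls were untreated wells for no effect and antibiotic for full effect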
Sa RN4220 lethal = kills Staphylococcus aureus RN4220 | inhibition, % (concentration not given with the values) | hit rate 0.33% among 330,000 | S. aureus RN4220 growth, OD600, 16 h | AID 1259311; in the data active = inhibition above about 85%;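 note: plate controls were untreated cells for no effect and reference antibiotic for full effect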
Mtb betalactam = beta-lactam sensitization of Mtb H37Rv; hit rate 0.27% among 330,000; inhibition, % at 25 µM; M. tuberculosis H37Rv growth with meropenem, percent inhibition; call rule not given here;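 note: growth measured after seven days incubation then overnight dye step; 0% = bacteria only wells and 100% = bacteria with antibiotic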
SSB-PriA inh = K. pneumoniae PriA-SSBct interaction inhibition; AID 1272365; hit rate 0.6% among 430,000; AlphaScreen SSBct-PriA binding, biotinylated peptide; inhibition, % at 33 µM; in the data active = inhibition mostly above about 37%, no sharp cut-off; inactive = mostly below about 20%;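 note: plate controls were negative control peptide for no effect and reference peptide for full effect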
Starred values were filed as active, the others as inactive; ? = inconclusive; . = no result given; ! = repeats disagree. The list is not random: actives were taken first. Their share in the collection is about 1%.

SMILES	Mtb hypoxia inh	Sa ugtP lethal	Sa RN4220 lethal	Mtb betalactam	SSB-PriA inh
COc1ccc(N2CCN(C(=O)c3ccc(Cn4nc(C)c([N+](=O)[O-])c4C)o3)CC2)cc1	-5	9	-1	.	48*
O=C(O)CCC(=O)Nc1nnc(C(F)(F)F)s1	.	-5	2	5	-3
O=[N+]([O-])c1ccc(-c2csc(NN=Cc3cccnc3)n2)cc1	3	22	7	.	-7
CC(C)(C)c1csc(NN=Cc2ccc(O)cc2)n1	34*	25	16	.	19
COc1ccccc1-n1cnc2cc(NS(=O)(=O)c3ccc(Br)cc3)ccc21	17	-14	-8	4	41*
CSc1nc(NC(C)C)nc(NC(C)C)n1	3	2	3	.	-7
c1ccc2c(c1)cc1ccc3cccc4ccc2c1c34	11	44	-8	.	-8
S=C(NCc1ccccn1)Nc1ccc(Cl)c(Cl)c1	.	-11	-7	-3	-5
CCOc1ccc(-c2nc(C#N)c(N3CCCC3)o2)cc1	.	.	.	.	21
COc1ccc(/C=C/C(=O)OCC(=O)NC2CC2)c(OC)c1	-1	10	4	3	5
O=C(c1ccc(CS(=O)Cc2cccc(Cl)c2)o1)N1CCN(C2CCCCC2)CC1 (stereo not given)	4	95*	-3	5	-4
CCc1nnc(NS(=O)(=O)c2ccc(Nc3ccc([N+](=O)[O-])c4nonc34)cc2)s1	39*	-4	6	3	18
O=C(Cc1c[nH]c2ccccc12)Nc1cccc(S(=O)(=O)N2CCCCC2)c1	-2	1	0	1	.
Brc1ccc2[nH]c3c(N4CCc5ccccc5C4)ncnc3c2c1	-4	97*	72	99	-8
Clc1ccc(C[n+]2csc3ccccc32)cc1	3	100*	87*	-5	34
O=C(CSCc1cccc(Br)c1)N=Nc1c(O)[nH]c2ccccc12	10	3	8	2	22
COc1ccc(Br)c(C(=O)NCCn2ccnc2-c2ncccn2)c1	.	.	.	.	91*
O=[N+]([O-])c1ccc2c(c1Nc1ccc(Br)cc1)=NC1(CCCCC1)N=2	.	.	.	.	28
COc1ccc(NC(=O)CSc2ccc(-c3ccccn3)nn2)cc1	.	.	.	.	42
Cc1c(C(=O)Cn2cnc3c2c(=O)n(C)c(=O)n3C)c2ccccc2n1C	.	.	.	.	-10
Cc1cccc(S(=O)(=O)N2CN(Cc3ccco3)c3nc4ccccc4nc32)c1	3	-9	3	-7	96*
COc1ccc(-c2nnc(NC(=O)c3ccc(S(=O)(=O)N4COCC4(C)C)cc3)o2)cc1	1	49	54	93	-15
COc1ccc(NS(=O)(=O)c2nnc(NC(=O)c3ccccc3F)s2)cc1	3	9	3	11	100*
O=C(Nc1nc2c(s1)CCCC2)c1csc(Nc2ccccc2)n1	.	.	.	.	1
COC(=O)c1cc2c(ccn2-c2ccc(F)cc2)n1CC(C)C	21	74	9	0	-12
SMILES	Mtb hypoxia inh	Sa ugtP lethal	Sa RN4220 lethal	Mtb betalactam	SSB-PriA inh
O=S(=O)(c1ccc2ccccc2c1)N1CCN(c2ncnc3sc(-c4ccccc4)cc23)CC1	.	.	.	.	-7
Cc1ccc(C(=O)OCC(=O)N2CCC(c3ccccc3)=N2)c(C)c1	-8	0	4	-3	-12
O=C(CCN1C(=O)/C(=C\c2cccs2)SC1=S)Nc1ccc(C(=O)O)cc1	5	9	-3	1	-6
CCCCCCCCCCCCc1ccc(O)c2ncccc12	.	.	.	.	33
Cc1ccc(S(=O)(=O)N2CCOCC2)cc1NC(=O)CSc1nc2ccccc2c(=O)n1Cc1ccccc1	-7	4	2	6	1
COc1ccc(C)cc1NC(=O)CSc1ccccn1	.	.	.	.	56*
O=C(CSc1cccc2cccnc12)NCc1ccco1	.	7	1	-11	-1
CCCN(CC(=O)Nc1ccccc1C)C(=O)c1ccc2ccccc2n1	-20	0	0	-1	-14
CCCCOc1ccc(C(N)=NO)cc1	.	.	.	.	-12
COc1cccc(CNCCc2c[nH]c3ccccc23)c1OCc1ccccc1	2	-33	4	54	45*
CCN(CCNC(=O)C1CCN(Cc2nc(-c3ccc(Cl)cc3)oc2C)CC1)c1ccccc1	-7	-24	-2	100	46*
COCC(=O)Nc1cc(C)nn1-c1nc2c(cnn2-c2ccc(F)cc2)c(=O)[nH]1	.	.	.	.	8
CC(=O)OCC1=C(C(=O)O)N2C(=O)C(NC(=O)C(C)Cn3cc(Cl)cn3)C2SC1 (stereo not given)	17	100*	100*	5	-4
O=C(CC1CSc2nc3c(c(=O)n21)CCCC3)N1CCCCCC1 (stereo not given)	.	.	.	.	-1
CCc1nnc(NS(=O)(=O)c2ccc(NC(=S)NC(=O)c3cccnc3)cc2)s1	15	18	11	11	-3
CC(c1ccccc1)N1C(=O)c2ccc(C(=O)Nc3ccc(Br)cc3C(=O)O)cc2C1=O (stereo not given)	11	92*	100*	-4	-20
Cc1ccccc1NC(=O)COC(=O)c1cc(S(=O)(=O)N2CCOCC2)ccc1C	32*	-1	3	0	3
CCn1cc(C(=O)O)c(=O)c2cc(F)c(N3CCN(C(=S)NC(=O)c4ccccc4)CC3)cc21	12	99*	99*	54	1
COC(=O)c1ccc(C(=O)NCC2CCN(C(=O)c3ccoc3)CC2)cc1	.	.	.	.	-7
Cc1cccc(CSc2ncnc3c2cnn3Cc2ccccc2)c1	5	98*	-8	7	-42
Sc1n[nH]c(-c2ccccn2)n1	.	.	.	.	113*
CCCN1CCCc2cc(CCNC(=O)C(=O)Nc3ccc(C(C)C)cc3)ccc21	.	.	.	.	23
Cn1c(O)c(/C=N/NC(=O)c2cc3ccccc3cc2O)c2ccccc21	.	.	.	-6	.
CCN(C(=O)COC(=O)c1nc(Cl)ccc1Cl)c1c(N)n(Cc2ccccc2)c(=O)[nH]c1=O	30*	-1	3	.	9
Cc1cc(C)nc(NS(=O)(=O)c2ccc(NC(=S)NC(=O)C3CCCC3)cc2)n1	1	86*	-1	8	7
SMILES	Mtb hypoxia inh	Sa ugtP lethal	Sa RN4220 lethal	Mtb betalactam	SSB-PriA inh
COc1ccccc1Nc1c2c(nc3ccc(N)cc13)CCCC2	1	11	4	-1	53*
O=C(NC(=S)NCc1ccco1)c1ccc(Br)o1	.	.	.	.	45*
COc1cccc2cc(C(=O)NC[C@H]3CCCN3c3ccccc3)oc12	.	.	.	.	29*
CC(C)N(C(=O)COC1C(C2COC3(CCCCC3)O2)OC2OC3(CCCCC3)OC21)c1ccccc1 (stereo not given)	.	.	.	.	-7
CC(c1ccccc1)N1C(=O)NC(NC(=O)c2cccnc2)(C(F)(F)F)C1=O (stereo not given)	2	-3	4	-9	48*
C(=Nc1ccc(N2CCOCC2)cc1)c1c[nH]c2ccccc12	16	0	3	4	17
Cc1ccccc1-c1nc(CS(=O)CC(=O)NC(C)CCc2ccccc2)c(C)o1 (stereo not given)	-11	-9	-4	-7	60*
CCCCn1c(=O)[nH]c(=O)c2c1nc(-c1ccc(CC)c([N+](=O)[O-])c1)n2C	3	-68	2	0	.
Cc1cccc(-c2ccc(C=Nc3c(C)n(C)n(-c4ccccc4)c3=O)o2)c1	.	1	1	88	50*
CCn1cc(C(=O)O)c(=O)c2cc(F)c(N3CCN(C(=S)NC(=O)c4ccccc4C)CC3)cc21	21	100*	100*	.	2
CC1(C)S[C@@H]2[C@H](NC(=O)COc3ccccc3)C(=O)N2C1C(=O)OCC1CCCCC1 (stereo not given in full)	1	100*	99*	19	-10
O=[N+]([O-])c1cccnc1Sc1ccc(Cl)cc1	14	1	-2	-4	52*
COc1cccc(-c2ccc(C#N)c(SCC(=O)NCCc3cccc(Cl)c3)n2)c1	-3	85*	5	4	-10
